Screening data deposited in PubChem by National Center for Advancing Translational Sciences (NCATS).
The sample as a whole holds a higher share of hits than the screen did.
HT1080 IDH1KD tx: HT-1080 IDH1 knockdown cell toxicity (counter line); Potency, µM (doses to about 46.1 µM), for inactives: at the top dose activity, negative = toxicity, actives largely listed as cytotoxic; 2% of 360,000 active; HT-1080 IDH1 knockdown viability, ATP luminescence, 48 h;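 note: potency is the fitted concentration of half-maximal effect; 0% = DMSO wells and -100% = cell-free medium wells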
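HT-1080-IDH1KD cells (IDH1 knocked down), 750/well in RPMI with 5% FBS, treated with compound 48 h at 37 degrees C. Viability by CellTiter-Glo luminescence, normalised to DMSO and no-cell wells; concentration-response curves classed.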
IL-1B inflam inh: inflammasome signaling inhibition, IL-1 beta readout; THP-1 LPS/ATP IL-1B secretion, AlphaLISA, 16 h; hits give low values; 4.7% of 360,000 active; activity change, % at 57.5 µM; in the data active = activity change below about -50%; inconclusive = mostly about -30% to -49%
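Secreted IL-1B measured by AlphaLISA bead assay after 16 h compound exposure of THP-1 cells; compounds (final up to 57.5 uM) added 1 h before LPS (250 ng/mL) and ATP (1.25 mM) stimulation; lower signal means less secretion.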
DT40 TDP1 no CPT: qHTS for Inhibitors of human tyrosyl-DNA phosphodiesterase 1 (TDP1): qHTS in cells in absence of CPT; DT40 Tdp1-/- hTDP1 cells, no CPT, ATP luminescence, 48 h; 15% of 420,000 active; Potency, µM (doses to about 46.2 µM), inactives show at the highest dose activity change, negative = growth inhibition, usual class: inhibitors; note: potency is the fitted concentration of half-maximal effect; nearly all actives have a fitted effect of over 55% in size
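No-CPT arm: Tdp1-/-;hTDP1 DT40 cells (400/well) plus compounds, incubated ≥48 hr at 37 °C. Readout CellTiter-Glo luminescence.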
ALOX12 inh: inhibitors of human 12S-lipoxygenase ALOX12 | AID 1671190 | purified 12hLO, xylenol orange hydroperoxide absorbance | P18054 | Potency, µM (top dose mostly 108 µM), inactives show top-dose activity change, negative = inhibition, hits mostly inhibitors | 1.1% of 580,000 active; note: potency is the fitted concentration of half-maximal effect
Target sequence (P18054 whole entry, looked up): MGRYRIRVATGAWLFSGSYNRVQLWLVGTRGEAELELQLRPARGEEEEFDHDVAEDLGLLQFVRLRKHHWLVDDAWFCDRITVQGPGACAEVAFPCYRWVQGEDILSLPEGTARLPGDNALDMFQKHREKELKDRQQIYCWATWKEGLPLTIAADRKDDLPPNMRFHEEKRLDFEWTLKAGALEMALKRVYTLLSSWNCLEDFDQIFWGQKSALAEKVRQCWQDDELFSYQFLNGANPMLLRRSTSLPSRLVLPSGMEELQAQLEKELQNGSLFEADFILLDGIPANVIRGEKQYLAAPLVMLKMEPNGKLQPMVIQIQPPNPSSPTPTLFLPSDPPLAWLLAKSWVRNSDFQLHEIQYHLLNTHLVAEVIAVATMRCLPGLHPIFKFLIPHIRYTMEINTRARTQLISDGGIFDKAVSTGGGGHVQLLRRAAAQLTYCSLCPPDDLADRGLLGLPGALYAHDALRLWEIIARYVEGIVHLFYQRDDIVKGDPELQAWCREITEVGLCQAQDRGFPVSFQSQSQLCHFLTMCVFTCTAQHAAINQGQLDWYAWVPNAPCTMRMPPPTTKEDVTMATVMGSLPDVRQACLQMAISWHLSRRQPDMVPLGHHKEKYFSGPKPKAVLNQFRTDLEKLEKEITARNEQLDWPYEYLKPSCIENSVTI
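Hydroperoxide product was detected by ferrous iron/xylenol orange as the 573 to 405 nm absorbance ratio. Arachidonic acid at 40 uM (final) was turned over for 30 min at room temperature by 150 nM human 12hLO, pH 7.0 Hepes buffer, after 15 min compound preincubation.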
TDP1 cell CPT: growth inhibition of DT40 Tdp1-/-;hTDP1 cells with camptothecin (screen for TDP1 inhibitors); AID 686979; chicken DT40 Tdp1-/-;hTDP1 cells + 20 nM CPT, ATP luminescence, 48 h; 12% of 420,000 active; Potency, µM (highest dose often 46.2 µM), without a hit: at the highest dose activity change, negative = growth inhibition, most hits filed as inhibitors; note: potency is the fitted concentration of half-maximal effect; nearly all actives have a fitted effect of over 55% in size
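Chicken DT40 Tdp1-/- cells complemented with human TDP1, 400 cells/well, exposed to compounds plus 20 nM camptothecin for at least 48 h at 37 C; viability read as ATP content by CellTiter-Glo luminescence.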
HT1080NT lethal: kills 2HG-producing HT-1080-NT fibrosarcoma cells. AID 686970. HT-1080-NT fibrosarcoma viability, CellTiter-Glo ATP luminescence, 48 h. 1.6% of 360,000 active. Potency, µM (top dose mostly 46.1 µM), inactives show top-dose activity, negative = less viability, most hits filed as cytotoxic;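 note: NT is the 2HG producing partner of a matched IDH1 knockdown line; potency is the fitted concentration of half-maximal effect; 0% = DMSO-treated cells and -100% = media-only wells without cells; nearly all actives have a fitted effect of over 55% in size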
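Luminescent CellTiter-Glo readout after 48 hours of compound exposure at 37 degrees C defined viability of HT-1080-NT cells. Activity was normalized to DMSO wells and cell-free media wells; concentration-response curves were fitted and assigned curve classes.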
Active calls of the source: *; ? = inconclusive; · = no result shown; ! = a repeat was not active; [ ] = another dose, or the depositor's remark. Unless noted, calls come from the whole dose curve; as a rule, active = well fitted curve in the direction sought with a large enough effect; inconclusive = small, poorly fitted or top-dose-only effect, or another doubt; inactive = no such curve, though single readings can be large; an effect the other way counts as inactive or inconclusive. Unless noted, % is set by controls: 0 for no effect and ±100 for the full control effect.

SMILES | HT1080 IDH1KD tx | IL-1B inflam inh | DT40 TDP1 no CPT | ALOX12 inh | TDP1 cell CPT | HT1080NT lethal
CCc1ccc(NC(=O)CSc2nccn2-c2ccc(F)cc2)cc1 | · | · | -18% | -4% | ? | ·
Cc1cc(C(=O)CSc2n[nH]c(N)n2)c(C)n1-c1ccc(F)cc1 | -25% | 2 | ? | 0% | 21µM* | ?
Cc1ccc(-c2noc(CCC(=O)NCCCN3CCN(c4cccc(Cl)c4)CC3)n2)cc1 | ? | -67* | 8.2µM* | ? | 12µM* | ?
CCCc1c(-c2ccc(F)cc2F)ncn1Cc1ccccc1OC | ? | 0 | 1.5µM* | ? | 2.1µM* | 18µM*
CCOC(=O)C1CCN(c2c(C(=O)c3ccc(OC)cc3)cnc3ccccc23)CC1 | · | · | 16µM* | -29% | 21µM* | ·
CC(C)COc1ccc(C(=O)Nc2ccc3oc(=O)ccc3c2)cc1 | · | · | · | -7% | · | ·
COC(=O)CC(=O)CSc1nc2c(cc1C#N)CCC2 | ? | 8 | ? | 2% | 18µM* | ?
O=C(CN1CCCC1=O)NC1CCCc2c1cnn2-c1cc(F)cc(F)c1 (centres undefined) | 2% | 8 | -6% | 4% | -5% | 0%
CC(C)NC(=O)COc1ncnc2ccc(Br)cc12 | · | · | · | -14% | · | ·
CCCCn1c(=O)[nH]c(=O)c2c1nc(CSc1nnnn1CC(C)C)n2CC | · | · | · | -13% | · | ·
COC(=O)c1[nH]c(=O)c2ccccc2c1OCc1ccccc1 | -2% | 16 | -17% | ? | -15% | 0%
CC(C)CN1CCC(=O)N([C@H](CSc2ccc(Br)cc2)Cc2ccccc2)CC1 | -5% | -53* | 18µM* | -5% | 15µM* | -1%
COc1ccc(Cl)cc1NC(=O)CSc1nnc(CN2CCOCC2)n1-c1ccc(Cl)cc1 | -26% | 0 | 21µM* | -11% | 16µM* | 2%[9.24 µM]
COc1cccc(C(=O)Nc2ccc3c(N4CCOCC4)ncnc3c2)c1 | · | · | · | 22% | · | ·
O=C(c1ccc2ccccc2c1)C1CCCN(C(=O)CN2C(=O)CSC2=O)C1 (centres undefined) | 14% | -1 | -14% | 3% | -9% | 15%
Cc1cc(C(=O)Nc2ccc(Cl)cc2)n(-c2ccccc2)n1 | 3% | ? | 4% | -7% | ? | -16%
C1CN[C@H](CN2CCCC2)C1 | · | · | · | -27% | · | ·
Cc1[nH]c(=O)[nH]c1C(=O)CCCCC(=O)O | 16% | -95* | 1% | -13% | -4% | 15%
CN(C(=O)c1cnc(N2CCN(c3ncccn3)CC2)c2ccccc12)c1ccc(Cl)cc1 | -10% | -84* | 21µM* | 28% | ? | -3%
CCN1CC=C2C(C#N)=C(N)C(C#N)(C#N)C(c3cc(Cl)ccc3Cl)C2C1 (centres undefined) | ? | -8 | 23µM* | -13% | 18µM* | -13%
Cc1nn(-c2ccccc2)c(C)c1C(=O)NCCc1ccccc1 | 18% | -26 | -12% | 3% | -8% | 3%
CCCNC1=C(C)C(=O)CC1 | 20% | 12 | 2% | 0% | -2% | 19%
O=C(COC(=O)CCC(=O)c1ccc(F)cc1)NC1CCCCCC1 | · | · | · | -4% | · | ·
COc1ccc(C(=O)N(c2ccc(C)cc2)S(=O)(=O)c2ccc(C)cc2)cc1 | · | · | 23µM* | ? | 18µM* | ·
O=C(/C=C/c1ccc(Cl)c([N+](=O)[O-])c1)Nc1cccnc1 | -1% | -53* | -25% | 0%[57.4 µM] | -25% | -3%
SMILES | HT1080 IDH1KD tx | IL-1B inflam inh | DT40 TDP1 no CPT | ALOX12 inh | TDP1 cell CPT | HT1080NT lethal
CCNC(=O)Nc1cc(S(=O)(=O)Nc2ccc(OC)cc2)ccc1N1CCOCC1 | -13% | -14 | 0.73µM* | · | 2.3µM* | -18%
CCCCN(C(=O)c1ccc(-c2ccc(Cl)cc2)o1)c1c(N)n(CCC)c(=O)[nH]c1=O | -3% | -28 | -7% | 16µM*! | -8% | 0%
COCCC1(NC(=O)C(C)c2ccccc2)CCN(S(C)(=O)=O)CC1 (centres undefined) | · | · | · | 43% | · | ·
CCOc1ccc(NC(=O)Cc2ccc(-n3c(C)nc4cccnc43)cc2)cc1 | · | · | ? | -13% | ? | ·
CCOc1ccccc1C1NC(=O)NC(C)=C1C(=O)OC1CCCCC1 (centres undefined) | 6%[9.24 µM] | -68* | ? | 2% | ? | -6%
CN(c1ccc(C(=O)N2CCCCCC2)cc1)S(=O)(=O)c1ccccc1 | -1% | 14 | 8.2µM* | 7% | 13µM* | 2%
COc1ccc(C(=O)N2CC3(Cc4ccccc4N([S+](C)(=O)[O-])C3)C2)cc1 | · | · | · | 0% | · | ·
C/C(=N\NC(=O)c1nnn(-c2nonc2N)c1CN(C)c1ccccc1)c1ccccc1O | ? | 93 | 6.5µM* | -1% | 8.2µM* | ?
C=CC[C@@H](CC(=O)N(CCO)Cc1ccccc1)C(=O)N[C@@H](COC(=O)[C@H](CC=C)CC(=O)OC(C)(C)C)Cc1c[nH]c2ccccc12 | ? | -72* | ? | -11% | ? | ?
NCCCN(Cc1ccc(Cl)cc1)c1ccc(Br)cn1 | 11µM* | · | 7.9µM* | · | 10µM* | ?
CCCCCCCCCCCC1=C(O)C(=O)C=C(O)C1=O | -2% | -21 | ? | 3.4µM*! | ? | -7%
COc1cccc(CN(C)Cc2c(O)ccc3ccccc23)c1 | -3% | ? | -18% | 10µM* | ? | -1%
CO[C@H]1/C=C/O[C@@]2(C)Oc3c(C)c(O)c4c(O)c(c5c(c4c3C2=O)NC2(CCN(CC(C)C)CC2)N=5)=NC(=O)/C(C)=C\C=C\[C@H](C)[C@H](O)[C@@H](C)[C@@H](O)[C@@H](C)[C@H](OC(C)=O)[C@@H]1C | -28% | -14 | 21µM* | -11% | ? | ?
Cc1ncoc1C(=O)N1CCCC(C(=O)c2cccc3ccccc23)C1 (centres undefined) | 1% | -1 | ? | 4% | ? | 0%
CN1CCC(N(C)C(=S)NC(=O)c2cc(-c3cccc(Br)c3)nc3ccccc23)CC1 | 4% | 25 | 18µM* | ? | ? | -4%
CC(C)N1CCC2(CC1)N=C(c1ccc3c(c1)OCO3)CC(c1cc(Cl)ccc1O)N2 (centres undefined) | ? | -117* | 5.2µM* | -2% | 5.8µM* | ?
O=C(NCc1ccccn1)C1CC(c2ccc(Cl)c(Cl)c2)=NO1 (centres undefined) | ? | 33 | 21µM* | 0% | ? | -20%
COc1ccc(/C(N)=N/OC(=O)c2c(-c3ccccc3Cl)noc2C)cc1OC | 16µM* | -91* | ? | 11% | 21µM* | ?
O=C(O)c1nn(Cc2csc(-c3ccccc3)n2)c(=O)c2ccccc12 | 10% | 5 | 12µM* | 6% | ? | 18%
